target: T1, GST-Ap-NF-kB RHD (Exaiptasia pallida (Aiptasia), UniProt A0A913YAJ5 2-422); assay: protein-binding microarray (PBM); PBM: ~300 nM protein, 6 mM HEPES pH 7.8, 80 mM KCl, 0.5 mM EDTA, 0.5 mM EGTA, 6% glycerol, 35 ng/ul poly-dIdC, 1% milk, 1 h, room temperature; Ap Aiptasia and Nv Nematostella (sea anemones) / Co Capsaspora / Aq Amphimedon (sponge) / Dm Drosophila / Hu human; RHD is the Rel homology domain; high values mean tight binding; details: dsDNA, one strand shown
T1 sequence: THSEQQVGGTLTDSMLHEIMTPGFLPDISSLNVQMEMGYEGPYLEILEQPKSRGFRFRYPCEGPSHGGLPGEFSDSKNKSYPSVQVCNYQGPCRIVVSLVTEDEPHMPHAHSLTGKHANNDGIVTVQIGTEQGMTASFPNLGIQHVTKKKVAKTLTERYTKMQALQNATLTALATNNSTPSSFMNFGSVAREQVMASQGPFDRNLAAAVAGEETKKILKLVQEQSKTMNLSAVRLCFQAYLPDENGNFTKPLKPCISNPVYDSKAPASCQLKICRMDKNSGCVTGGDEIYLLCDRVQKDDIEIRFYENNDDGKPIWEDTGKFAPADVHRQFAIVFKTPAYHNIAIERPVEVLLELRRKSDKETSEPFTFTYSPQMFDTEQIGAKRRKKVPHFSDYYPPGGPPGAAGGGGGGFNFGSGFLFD

Row | Sequence | binding signal [z-score]
1 | CCGATTAACATCAACTGGGAAAATGATGTTAATCGGGTCTTGATTCGCTTGACGCTGCTG | 1.66
2 | CCGATTAACATCACCTTGGGAAATGATGTTAATCGGGTCTTGATTCGCTTGACGCTGCTG | 1.21
3 | CCGATTAACATCAAATCGGGAAATGATGTTAATCGGGTCTTGATTCGCTTGACGCTGCTG | 1.42
4 | CCGATTAACATCAAGCGTTTCCCTGATGTTAATCGGGTCTTGATTCGCTTGACGCTGCTG | 2.29
5 | CCGATTAACATCAGACTGGGAAATGATGTTAATCGGGTCTTGATTCGCTTGACGCTGCTG | 1.4
6 | CCGATTAACATCAATTTACCCACTGATGTTAATCGGGTCTTGATTCGCTTGACGCTGCTG | 1.67
7 | CCGATTAACATCATGCCCGGGAATGATGTTAATCGGGTCTTGATTCGCTTGACGCTGCTG | 1.55
8 | CCGATTAACATCAATCGGGAAATTGATGTTAATCGGGTCTTGATTCGCTTGACGCTGCTG | 1.3
9 | CCGATTAACATCATGGTGGGAAATGATGTTAATCGGGTCTTGATTCGCTTGACGCTGCTG | 1.25
10 | CCGATTAACATCACCTCTTTCCCTGATGTTAATCGGGTCTTGATTCGCTTGACGCTGCTG | 2.58
11 | CCGATTAACATCAGACATTCCCATGATGTTAATCGGGTCTTGATTCGCTTGACGCTGCTG | 1.46
12 | CCGATTAACATCAGGGGTAGGTTTGATGTTAATCGGGTCTTGATTCGCTTGACGCTGCTG | 2.16
13 | CCGATTAACATCATCTGGGAAAATGATGTTAATCGGGTCTTGATTCGCTTGACGCTGCTG | 1.33
14 | CCGATTAACATCAGGGAAAGGTATGATGTTAATCGGGTCTTGATTCGCTTGACGCTGCTG | 2.16
